Molecules are shown by their SMILES. Inconclusive results are not listed. Active and inactive are the calls of the source. The call rests on the fitted dose curve; in most records, active means well fitted inhibition curve with a large enough effect; inconclusive means small, poorly fitted or top-dose-only effect; inactive means flat fitted curve, though single readings scatter.

Assay in all cases: qHTS profiling for inhibitors of Plasmodium falciparum proliferation (AID 504749); further: nearly all actives have a fitted effect of over 60% in size
Holding throughout (settings): P. falciparum in erythrocytes, SYBR Green DNA, 72 h; series mostly up to 28.7 µM
In general terms: In qHTS, concentration-response curves come from the screen itself.

The test system of assay [1] is AA1029. Summed up: (§1)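 P. falciparum-infected erythrocytes (0.3% parasitemia, 2.5% hematocrit) incubated with compound 72 h at 37 C, 5% CO2. Parasite DNA detected by SYBR Green after lysis, overnight at room temperature; normalised to 0.29 uM artemisinin and DMSO.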
In assay [2] the test system is ATS95. Summed up: as §1
Assay [3] relates to C2A. Summed up:
as §1

The subject of assay [4] is CP211. In outline: as §1
The subject of assay [5] is CP215. Summed up:
as §1

The test system of assay [6] is CP217. In outline: as §1
The test system of assay [7] is CP250. In outline:
as §1

Assay [8] has as its system CP252. Summed up:
as §1

Assay [9] deals with CP256. Summed up: as §1
In assay [10] the test system is CP260. In outline:
as §1

Assay [11] has as its system CP269. In outline: as §1
Assay [12] relates to CP315. In outline: as §1
The subject of assay [13] is CP325. Summed up: as §1
The subject of assay [14] is CP329. Summed up: as §1
For assay [15], the system named is ECU. In outline: as §1
Assay [16] has as its system N140. In outline: as §1
In assay [17] the test system is P93_24. In outline:
as §1

For assay [18], the system named is PAD. In outline:
as §1

Assay [19] relates to SC27B. Summed up: as §1
The test system of assay [20] is TAB165. In outline: as §1
Potency means the concentration at half of the fitted maximal effect.

Consider `CC(C)[C@@]1(NC(=O)[C@H]2CC3c4cccc5[nH]cc(c45)C[C@H]3N(C)C2)O[C@@]2(O)C3CCCN3C(=O)[C@@H](Cc3ccccc3)N2C1=O` (stereo not given in full), for which the Potency in [1] is 3.16 µM (active); in [2] it was 3.16 µM (active); in assay [3], 6.31 µM (active); in assay [4] it was 6.01 µM (active); in assay [5] it was 5.36 µM (active); in assay [6], 3.98 µM (active). Besides, the Potency is 12.6 µM (active) in assay [7]; 3.98 µM (active) in assay [8]; 7.94 µM (active) in [9]; 3.16 µM (active) in assay [10]; 4.26 µM (active) in assay [11]; 9.53 µM (active) in assay [12]. The Potency was 9.53 µM (active) in assay [13]; 13.5 µM (active) in assay [14]; 1.41 µM (active) in assay [15]; 447 nM (active) in assay [16]; 891 nM (active) in assay [17]; 1.12 µM (active) in [18]. The Potency in [19] was 2 µM (active); in assay [20], 562 nM (active).

On to `O=C(O)c1ccccc1-c1c2cc(Br)c(=O)cc-2oc2[c]([Hg])c(O)c(Br)cc12`, for which the Potency entry in [1], in assay [2], in assay [3], in assay [4], in assay [5] and in assay [6] was “inactive” each time. Moreover, the Potency entry in assay [7], in assay [8], in assay [9], in assay [10], in assay [11] and in assay [12] was “inactive” each time. For the same compound, the Potency result in assay [13], in assay [14], in assay [15], in assay [16], in assay [17] and in assay [18] was “inactive” throughout. Moreover, the Potency result in assay [19] and in assay [20] was “inactive” each time.

As to `CCN1C[C@]2(COC)[C@H](O)C[C@H](OC)[C@]34C1C([C@H](OC)[C@H]23)[C@]1(OC(C)=O)C2[C@@H](OC(=O)c3ccccc3)C(O)(C[C@H]24)[C@@H](OC)[C@@H]1O`, the Potency entry in assay [1], in assay [2], in [3], in [4], in assay [5] and in assay [6] was “inactive” each time. Further, the Potency entry in assay [7], in assay [8], in assay [9], in assay [10], in assay [11] and in assay [12] was “inactive” throughout. The Potency entry in assay [13], in [14], in assay [15], in [16], in [17] and in assay [18] was “inactive” each time. Further, the Potency result in assay [19] and in [20] was “inactive” each time.

For the origin of these results see PubChem BioAssay (NCATS).
